12-LOX inh = ALOX12 (human) lipoxygenase inhibition; AID 1671190; purified 12hLO, xylenol orange hydroperoxide absorbance; Potency, µM (top dose mostly 108 µM), for inactives: at the top dose activity change, negative = inhibition, usual class: inhibitors; 580,000 compounds, 1.1% hits; P18054; also: potency is read from the fitted curve at half-maximal effect; % is scaled to controls: 0 for no effect and ±100 for the full control effect
Target sequence (P18054 whole entry, looked up): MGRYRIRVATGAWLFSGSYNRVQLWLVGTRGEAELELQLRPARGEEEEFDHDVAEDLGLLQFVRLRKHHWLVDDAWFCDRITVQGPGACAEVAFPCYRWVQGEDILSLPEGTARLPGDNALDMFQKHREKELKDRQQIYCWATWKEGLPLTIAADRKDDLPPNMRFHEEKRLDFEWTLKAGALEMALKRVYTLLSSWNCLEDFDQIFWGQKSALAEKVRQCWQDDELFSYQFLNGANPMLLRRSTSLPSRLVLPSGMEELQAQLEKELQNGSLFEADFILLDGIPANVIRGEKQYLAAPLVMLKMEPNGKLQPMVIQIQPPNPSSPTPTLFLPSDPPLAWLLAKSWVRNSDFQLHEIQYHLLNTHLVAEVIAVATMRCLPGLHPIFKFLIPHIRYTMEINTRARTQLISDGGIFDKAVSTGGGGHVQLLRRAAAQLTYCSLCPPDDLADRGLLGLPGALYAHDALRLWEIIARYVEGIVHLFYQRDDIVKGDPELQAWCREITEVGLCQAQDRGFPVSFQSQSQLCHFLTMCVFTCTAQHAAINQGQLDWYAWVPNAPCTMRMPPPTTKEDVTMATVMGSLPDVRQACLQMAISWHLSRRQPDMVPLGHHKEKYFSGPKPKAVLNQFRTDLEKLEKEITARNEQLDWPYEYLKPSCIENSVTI
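Purified human 12hLO at 150 nM in 25 mM Hepes, 0.01% Triton X-100, pH 7.0, preincubated 15 min at room temperature with compound. Reaction started with 40 uM arachidonic acid, 30 min at room temperature. Hydroperoxide measured by Fe-xylenol orange, 573/405 nm absorbance ratio.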
Nrf2 inh = blocks Nrf2 signaling. Potency, µM (series often up to 46 µM), without a hit: top-dose activity change, negative = inhibition, most hits filed as inhibitors. A549 ARE-Fluc reporter, luciferase luminescence, 18-24 h. 360,000 compounds, 2.1% hits; also: potency is read from the fitted curve at half-maximal effect; % is scaled to controls: 0 for no effect and ±100 for the full control effect; nearly all actives have a fitted effect of over 60% in size
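Concentration-response testing used A549 ARE_Fluc cells at 5000 cells/well. Following an 18-24 h compound incubation, viability was read by fluorescence (Ex 405/Em 525) and luciferase output by luminescence.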
Nrf2 activator = activators of Nrf2 (ARE) signaling; AREc32 ARE-luciferase reporter (MCF7-derived line), luminescence, 24 h; AID 624171; 410,000 compounds, 0.31% hits; Potency, µM (highest dose often 46.1 µM), for inactives: at the highest dose activation, most hits filed as activators; also: potency is read from the fitted curve at half-maximal effect; % of control where 0% means no effect; nearly all actives have a fitted effect of over 65% in size
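AREc32_Fluc, 1000 cells/well, OPTI-MEM + 5% FBS, o/n 37 deg C 5% CO2; 23 nL cpd by pin tool, 24 hr; Steady-Glo 30 min RT, luminescence.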
A549 tox = A549 cytotoxicity, counter-screen for Nrf2 inhibitors; A549 ARE-Fluc cells, CellTiter-Fluor viability, 18-24 h; Potency, µM (highest dose often 46 µM), inactives show at the highest dose activity change, negative = cytotoxicity, most hits filed as inhibitors; 390,000 compounds, 0.16% hits; AID 504648; also: potency is read from the fitted curve at half-maximal effect; % is scaled to controls: 0 for no effect and ±100 for the full control effect
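A549 ARE-Fluc cells in 5% FBS OPTI-MEM, 5000 cells/well, rested 2 h then exposed to compounds in concentration-response for 18-24 h at 37 °C. Viability by CellTiter-Fluor fluorescence (Ex 405/Em 525) after 30 min; luciferase luminescence (BugLite, 15 min, RT) read afterwards.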
LDHA inh = LDHA (human) enzyme inhibition; P00338; purified LDHA, NADH/diaphorase-resazurin fluorescence; stronger effect = lower value; activity change, % (values are at about 110 or 230 µM); 480,000 compounds, 0.15% hits; in the data active = activity change below about -30%; inconclusive = mostly about -25% to -30%;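 also: plate controls were DMSO wells for no effect and wells without enzyme for full effect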
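LDH5 2 nM; NADH 0.06 mM, pyruvate 0.2 mM; 200 mM Tris pH 7.4, EDTA, Tween-20; 5 min RT. Detection: diaphorase 0.133 mg/mL + resazurin 37 µM, fluorescence ex540/em590 at 0 and 20 min; normalized to enzyme-free and DMSO wells.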
ERG-DNA inh = ERG Ets/DNA interaction inhibition | P11308 | fluorescence polarization, His-ERG Ets domain / labelled DNA | Potency, µM (series often up to 76.9 µM), without a hit: at the highest dose FP activity, negative = inhibition, hits mostly inhibitors | 370,000 compounds, 0.028% hits | AID 624246; active = well fitted inhibition curve with a large enough effect in the polarisation, with a control signal flat; inconclusive = small, poorly fitted or top-dose-only effect, or effect the other way, or a change in a side signal; inactive = no such curve, though single readings can be large or run the other way; the % refers to the polarisation;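 also: polarization taken with two DNA probes labelled with fluorescein and Texas red; potency is read from the fitted curve at half-maximal effect; % of control where 0% means no effect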
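His-tagged ERG Ets domain (1 uM in the protein solution; 300mM KCl, 50mM Tris-HCl, 1mM EDTA, 1mM DTT, pH 7.5) received compound, then a probe mix of 5 nM fluorescein-DNA and 100nM Texas-615-DNA. Fluorescence polarization was read for both dyes.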
The depositor's hits bear a star; [ ] = dose if it differs, or a comment. Sampled rows, rich in hits. Any-hit rate of the full collection: about 2.7%. Unless noted, calls follow the shape of the dose curve; as a rule, active = well fitted curve in the direction sought with a large enough effect; inconclusive = small, poorly fitted or top-dose-only effect, or another doubt; inactive = no such curve, though single readings can be large; an effect the other way counts as inactive or inconclusive.

Screening CCCCC(=O)OCC(=O)C1(O)Cc2c(O)c3c(c(O)c2C(OC2CC(NC(=O)C(F)(F)F)C(O)C(C)O2)C1)C(=O)c1c(OC)cccc1C3=O (configuration not stated) returned 12-LOX inh -10.9%, Nrf2 inh 9.2µM*, Nrf2 activator -2.1%, A549 tox inconclusive and LDHA inh 6.1.
Screening COc1ccc(C(NC(C)=O)c2cc(Cl)c3cccnc3c2O)cc1 (configuration not stated) returned 12-LOX inh inconclusive, Nrf2 inh inconclusive, Nrf2 activator 0.5%, A549 tox -11.5%, LDHA inh 5.7 and ERG-DNA inh 4.4%.
`Cc1ccc(SCc2c(-c3ccccc3)nn(C)c2Cl)cc1` gave 12-LOX inh -17.0%, Nrf2 inh -27.2%, Nrf2 activator 0.4%, A549 tox 14.1%, LDHA inh -1.9 and ERG-DNA inh -9.6%.
`COCCn1cc(C(=O)NC2CCCc3c2[nH]c2c(Cl)cccc32)c2ccccc2c1=O` (configuration not stated) gave 12-LOX inh 24.4%.
COc1ccc(-c2cc(=Nc3ccc(C)cc3)c3ccccc3o2)cc1 was read as 12-LOX inh -21.9%, Nrf2 inh inconclusive, Nrf2 activator 1.8%, A549 tox -5.7%, LDHA inh -3.3 and ERG-DNA inh -3.1%.
CN(Cc1cccc(Cl)c1Cl)C(=O)c1cccc(S(=O)(=O)N2CCN(Cc3ccccc3)CC2)c1 was read as 12-LOX inh inactive, Nrf2 inh 13µM*, Nrf2 activator -0.5%, A549 tox -15.7%, LDHA inh 2.1 and ERG-DNA inh 11.8%.
For CC1(CNc2ccccc2)COc2ccc(C(=O)NCc3ccc(F)cc3)cc2N1 (configuration not stated) the results were 12-LOX inh 55.9%[176 µM].
`N#Cc1nc(COc2ccc(Cl)cc2)oc1NCc1ccc2c(c1)OCO2` gave 12-LOX inh inconclusive, Nrf2 inh -11.8%, Nrf2 activator 0.5%, A549 tox -6.8%, LDHA inh -6.3 and ERG-DNA inh 37.3%.
O=C(O)C(c1c[nH]c2cc(F)ccc12)N1CCc2ccccc2C1 (configuration not stated) was read as 12-LOX inh 1.9% and LDHA inh -2.2.
CN(C(=O)c1ccc(NC(=O)Cc2ccc(NC(=O)C3CCCN(C(=O)CCc4ccccc4)C3)cc2)cc1)C1CCCC1 (configuration not stated) was read as 12-LOX inh -13.8%, Nrf2 inh 23.1µM*, Nrf2 activator 3.6%, A549 tox -6.5%, LDHA inh 0.0 and ERG-DNA inh -5.7%.
COc1ccc(S(=O)(=O)N2CCCCC2)cc1NC(=S)Nc1ccccc1 was read as 12-LOX inh -28.3%, Nrf2 inh 10.6%, Nrf2 activator 0.0%, A549 tox 0.3%, LDHA inh 0.5 and ERG-DNA inh -6.2%.
Screening Cc1ccc(-c2csc(CCn3nc(C)c4c(C(F)(F)F)cc(=O)[nH]c43)n2)cc1 returned 12-LOX inh 10µM* and LDHA inh 1.7.
`Cc1ccc(Cn2c(NCCc3ccccc3)nc3c2c(=O)n(C)c(=O)n3C)cc1` gave 12-LOX inh -37.4%, Nrf2 inh 14.6µM*, Nrf2 activator -0.5%, A549 tox -4.8%, LDHA inh 6.2 and ERG-DNA inh 1.7%.
For Cc1ccc(C(=O)NCCC2=CCCCC2)cc1S(=O)(=O)N1CCCCC1 the results were 12-LOX inh -19.0%, Nrf2 inh 23.1µM*, Nrf2 activator 7.5%, A549 tox inconclusive, LDHA inh -2.8 and ERG-DNA inh 1.9%.
N#Cc1ccc(/C=C(/CC(=O)O)c2nc3ccccc3o2)cc1 was read as 12-LOX inh inconclusive and LDHA inh -0.4.
For CCOC(=O)c1c(C)[nH]c(C(=O)N2CCc3cc(OC)c(OC)cc3C2)c1C the results were 12-LOX inh 1.1%, Nrf2 inh 23.1µM*, Nrf2 activator 3.7%, A549 tox inconclusive, LDHA inh -3.2 and ERG-DNA inh 16.8%.
Screening COC(=O)[C@H](CC(C)C)N(Cc1cn(CC2CCCCC2)nn1)S(=O)(=O)c1ccc(F)cc1Br returned 12-LOX inh 10µM*.
For Cc1ccccc1/C=N/n1c(COc2ccccc2)n[nH]c1=S the results were 12-LOX inh 1.5%, Nrf2 inh -25.3%, Nrf2 activator 0.8%, A549 tox 1.5%, LDHA inh -2.0 and ERG-DNA inh 10.4%.
For Cc1noc(C)c1-c1nc(NCCN2CCOCC2)c2ccccc2n1 the results were 12-LOX inh 56.2µM*.
For N#Cc1c(-c2ccc(F)cc2)cc(-c2cccnc2)nc1N the results were 12-LOX inh -10.5%, Nrf2 inh 10.0%, Nrf2 activator -0.3%, A549 tox -2.0%, LDHA inh -1.2 and ERG-DNA inh 8.9%.
Screening COC(=O)[C@H](CC(C)C)N(Cc1cn(CC2CCCCC2)nn1)S(=O)(=O)c1ccccc1Br returned 12-LOX inh 5.62µM*.
COc1cc(OCc2ccccc2)c(C(=O)/C=C/c2ccc3c(c2)OCO3)c(OC)c1OC was read as 12-LOX inh 493.7%, Nrf2 inh 20.6µM*, Nrf2 activator inconclusive, A549 tox 0.3%, LDHA inh -3.7 and ERG-DNA inh -9.3%.
`COC(=O)c1cn(NC(=O)C2CCC(C)CC2)c(=O)c2ccccc12` (configuration not stated) gave 12-LOX inh 0.0%, Nrf2 inh 26.3%, Nrf2 activator -0.3%, A549 tox -1.9%, LDHA inh -6.8 and ERG-DNA inh -4.3%.
`O=C(CSc1nc2ccc(Cl)cc2[nH]1)c1ccc2c(c1)OCO2` gave 12-LOX inh 11.2µM*, Nrf2 inh 8.5%, Nrf2 activator 0.2%, A549 tox -3.9%, LDHA inh 4.5 and ERG-DNA inh -14.3%.
Screening COc1cccc(Oc2c(C)oc3cc(OC)ccc3c2=O)c1 returned 12-LOX inh inconclusive and LDHA inh 7.2.
Screening CN(CC(=O)Nc1ccc(Cl)c(C(F)(F)F)c1)CC(=O)NC1CCCCC1 returned Nrf2 inh 11.6µM*, Nrf2 activator 0.1%, A549 tox inconclusive, LDHA inh 2.5 and ERG-DNA inh -3.9%.
For O=C(NCc1ccccc1)C(=O)NCC1OCCN1S(=O)(=O)c1ccc2c(c1)OCCO2 (configuration not stated) the results were 12-LOX inh 21.2%, Nrf2 inh 0.4%, Nrf2 activator 0.4%, A549 tox 1.7%, LDHA inh 3.3 and ERG-DNA inh 23.7%.
COc1cc(-c2ccc3c(=O)c4ccccc4sc3c2)cc(OC)c1OC was read as 12-LOX inh -9.4%, Nrf2 inh -26.9%, Nrf2 activator inconclusive, A549 tox 1.5%, LDHA inh -6.9 and ERG-DNA inh 7.3%.
CC(=O)Nc1ccc(S(=O)(=O)N2CCCC(C(=O)N3CCN(c4ccccc4)CC3)C2)cc1 (configuration not stated) was read as 12-LOX inh -13.5%, Nrf2 inh inconclusive, Nrf2 activator -0.3%, A549 tox -0.1%, LDHA inh 0.8 and ERG-DNA inh inconclusive.

Screening data from PubChem.
